Screening results deposited in PubChem by National Center for Advancing Translational Sciences (NCATS).
GLP-1R inv ag = acts as inverse agonist at human GLP-1 receptor; P43220; HEK293 GLP-1R CRE-luciferase, luminescence, 24 h; GLP-1R form is constitutively active; Potency, µM (top dose mostly 38.3 µM), inactives show at the top dose activity change, negative = inhibition, hits mostly inhibitors; 410,000 tested, 1.6% active; also: % is scaled to controls: 0 for no effect and ±100 for the full control effect; nearly all actives have a fitted effect of over 55% in size
Target sequence (P43220 whole entry, looked up): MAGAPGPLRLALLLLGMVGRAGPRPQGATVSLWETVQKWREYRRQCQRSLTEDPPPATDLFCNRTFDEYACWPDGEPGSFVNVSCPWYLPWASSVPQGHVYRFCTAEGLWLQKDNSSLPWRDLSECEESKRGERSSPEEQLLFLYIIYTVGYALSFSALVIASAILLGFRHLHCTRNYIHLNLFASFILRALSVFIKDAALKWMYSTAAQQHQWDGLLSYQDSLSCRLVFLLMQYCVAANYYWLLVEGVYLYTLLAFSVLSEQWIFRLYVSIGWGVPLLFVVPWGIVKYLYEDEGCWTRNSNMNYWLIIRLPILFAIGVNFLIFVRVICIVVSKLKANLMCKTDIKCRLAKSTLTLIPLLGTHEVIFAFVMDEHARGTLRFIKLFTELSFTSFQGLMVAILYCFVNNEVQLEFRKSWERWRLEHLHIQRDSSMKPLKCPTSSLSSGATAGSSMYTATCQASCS
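qHTS in 1536-well format: reporter HEK293 cells expressing constitutive GLP-1R activity in DMEM + 10% Nu serum, 24 hr with compounds at 37 deg C, luminescence read after 12 min with detection reagent.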
GLP1R cytotox = cytotoxic in the GLP-1 receptor inverse agonist counter-screen | HEK293 cAMP-luciferase reporter cells, luminescence, 24 h | Potency, µM (titrated, usually from 38.3 µM), for the others: at the top dose activity change, negative = inhibition, actives largely listed as inhibitors | 410,000 tested, 0.13% active;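 also: loss of luciferase light is scored as toxicity; % is scaled to controls: 0 for no effect and ±100 for the full control effect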
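Seeding density was 200 cells/uL; after overnight-length (12 h) culture, 23 nL compounds went on for 24 h at 37 °C. Readout used a luciferase detection reagent, luminescence taken after 12 min at room temperature.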
GLP1R ag = GLP-1 receptor (human) agonism. P43220. HEK293 GLP-1R CRE-luciferase, luminescence, 4-6 h; cells express a hypersensitive GLP-1R form. Potency, µM (titrated, usually from 45.6 µM), inactives show top-dose activation, usual class: activators. 380,000 tested, 0.007% active. AID 624172; also: % of control where 0% means no effect
PTHR1 agonist = PTHR1 (human) receptor agonism. Q03431. HEK293 GP2 PTHR1 cells, GloSensor cAMP luminescence, 1 h. Potency, µM (titrated, usually from 115 µM), without a hit: top-dose activation, actives largely listed as activators. 410,000 tested, 0.075% active. AID 743266; also: nearly all actives have a fitted effect of over 55% in size
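HEK-293-derived GP2 cells expressing PTHR1 and a GloSensor cAMP reporter, 3,000/well, plated overnight, given luciferin plus IBMX (each 0.5 mM as added) for 1 h at 37 °C, then compound for 1 h at 37 °C. Luminescence was read after 15 min at room temperature.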
The depositor's hits bear a star; i = inactive; ? = inconclusive; · = not tested or not shown; [ ] = another dose, or the depositor's remark. In the library only some 1.7% were active in any assay of this set; here they are far more common. Calls follow the shape of the dose curve; as a rule, active = well fitted curve in the direction sought with a large enough effect; inconclusive = small, poorly fitted or top-dose-only effect, or another doubt; inactive = no such curve, though single readings can be large; an effect the other way counts as inactive or inconclusive. Potency is read from the fitted curve at half-maximal effect.

SMILES	GLP-1R inv ag	GLP1R cytotox	GLP1R ag	PTHR1 agonist
COc1ccc(CNCCc2ccc(Cl)cc2)cc1OCc1ccccc1	?	?	3%	-30%
COc1cccc(OCC(=O)N(Cc2nc(-c3ccc(Cl)cc3)no2)C(C)C)c1	?	2%	7%	-92%
CC(=O)c1ccc(NC2=C(N3CCOCC3)C(=O)c3ccccc3C2=O)cc1	9%	?	13%	-47%
O=C(CCC(=O)N1CCN(c2ccc(F)cc2)CC1)c1ccc(Cl)cc1	?	-2%	1%	-22%
COc1cccc(F)c1C(C[N+](=O)[O-])c1c(N)n(C)c(=O)n(C)c1=O (centres undefined)	3.2µM*	?	-6%	-12%
Cc1cc(OCC(O)CN2CCc3ccccc3C2)ccc1Cl (centres undefined)	7.1µM*	-31%	-6%	0%
COc1cc(/C=C(\C#N)c2nc3ccccc3c(=O)[nH]2)cc(OC)c1OC	-26%	2%	8%	i
S=C(NC1CCCCC1)N(CCc1nc2ccccc2[nH]1)C1CCCC1	10µM*	?	-5%	-2%
CC(C)[N+](C)(C)CC#CC(O)(c1ccccc1)c1ccccc1	5%	-8%	0%	i
CNc1ncnc2sc(-c3ccccc3)cc12	-12%[0.307 µM]	8%[0.307 µM]	?	-24%
CCn1c2ccccc2c2cc(NC(=O)CN3CCCC3)ccc21	?	-20%	7%	-16%
CN(Cc1ccc(Cl)c(Cl)c1)C(=O)c1cccc(S(=O)(=O)N2CCN(Cc3ccccc3)CC2)c1	11µM*	-5%	4%	-37%
CC(C)CCN1C(=O)N(c2ccccc2)C(=O)C1CC(=O)Nc1ccc(Cl)cc1 (centres undefined)	10µM*	1%	·	i
CCOc1ccccc1NC(=O)c1ccccc1NC(=O)c1ccco1	33%	-3%	15%	-14%
Cc1ccc(Nc2c(-c3ccsc3)nc3c(C)cccn23)cc1	?	3%	·	-77%
Cn1nnnc1SCCNCc1cc(Br)ccc1OCc1ccccc1Cl	10µM*	-13%	-2%	-4%
COc1ccccc1N1CCN(C(=O)c2ccc3c(c2)N(Cc2ccccc2)C(=O)c2ccccc2S3(=O)=O)CC1	7%	-6%	·	-8%
CCC(C)S(=O)(=O)c1oc(-c2cccs2)nc1S(=O)(=O)c1ccccc1 (centres undefined)	?	?	·	-41%
CC(C)C[C@H](NC(=O)c1[nH]cnc1C(=O)N[C@@H](C)c1ccccc1)C(=O)OC(C)(C)C	10µM*	?	7%	-90%
CCCNC(=O)c1onc(CSc2ccc(Cl)cc2)c1C(=O)NCCC(C)C	10µM*	0%	9%	i
COc1ccccc1CNC(=O)C(=O)NCC(c1cccs1)S(=O)(=O)c1ccccc1 (centres undefined)	?	10%	·	i
COC(=O)c1[nH]c2ccc(Br)cc2c1NC(=O)CN1CCCc2ccccc21	10µM*	-22%	-11%	-4%[57.5 µM]
O=C(Nc1ccc(Nc2ccncc2)cc1)c1ccc([N+](=O)[O-])cc1	10µM*	?	-1%	-38%
FC(F)(F)c1cc(Nc2ccccc2)nc(-c2ccccn2)n1	3.5µM*	?	14%	i
CC(=O)c1ccc(NC(=O)CCCc2nc(-c3cccc(C)c3)no2)cc1	-1%	5%	·	-16%
SMILES	GLP-1R inv ag	GLP1R cytotox	GLP1R ag	PTHR1 agonist
COc1ccc(CN2CCC(N(CCc3ccccc3)Cc3ccccc3)CC2)c(OC)c1	3.2µM*	?	4%	-56%
Fc1ccc2[nH]c3c(c2c1)CN(C(=S)NCc1ccccc1)CC3	5µM*	-11%	-2%	-12%
CN(C)CCCN(C(=O)C1=COCCO1)c1nc2ccc(Br)cc2s1	2µM*	?	0%	-4%
Clc1cccc(-c2nc(NCCCN3CCOCC3)c3ccccc3n2)c1	10µM*	-8%	3%	i
CCN1C(=O)[C@H]2[C@@H](c3ccc(-c4cccc(Cl)c4)cc3)N[C@@](Cc3ccccc3)(C(=O)OC)[C@H]2C1=O	7.9µM*	6%	-2%	i
Cc1cc(Cl)ccc1OCC(=O)N(Cc1ccc(N(C)C)cc1)CC1CCCO1 (centres undefined)	?	7%	·	-54%
S=C(Nc1ccc(Oc2ccccc2)cc1)NC1CCCCC1	?	-20%	2%	-8%[57.5 µM]
Cc1cccc(OCc2nc(C#N)c(NCc3ccc4c(c3)OCO4)o2)c1	11µM*	-5%	4%	-13%[57.5 µM]
